Laboratory results from PubChem BioAssay (NCI).
Compounds without any hit were thinned out: in the full panel of roughly 83,000, 20% have a hit.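 48-hour exposure, single concentration, 96-well plates; percent growth endpoint where 0 means no net growth. Active: below 10.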 Values without a mark were called inactive. Active and inactive are the calls of the source.

test system: MDA-MB-468 breast; assay: NCI-60 one-dose screen, 48 h (100 = growth as untreated, 0 = no growth, -100 = all killed); details: 10 µM unless noted

Question: How did the growth turn out when `CC1(C)C2=C(C(=O)N1Cc1ccccc1)C(c1ccco1)N(C(=O)C1CCC1)CCN2` (stereo not given) was run?
Answer: 112%

Question: For `CC1=C/C(=C(\c2cc(C)c(O)c(C(=O)O)c2)c2c(Cl)cccc2Cl)C=C(C(=O)O)C1=O`, which growth is on record?
Answer: 104%

Question: Which growth does the source give for `Clc1ccc(CNc2c3ccccc3nc3ccccc23)cc1` here?
Answer: 29.6%

Question: With `CCCCc1n(Cc2ccc3ccccc3n2)cc[n+]1Cc1ccc2ccccc2n1` as the compound, how does the growth read?
Answer: -30% (active)

Question: With `CSc1nc2c(c(=O)n1C)C(c1ccccc1)C1=C(N2)/C(=C/c2ccccc2)CCC1` (stereo not given) as the compound, how does the growth read?
Answer: 34.7%

Question: For `O=C(NNc1nc2cc(F)cc(F)c2n2cccc12)c1cccnn1`, which growth is on record?
Answer: -21% (active)

Question: With `COc1ccccc1N(C(C)=O)C1=C(Cl)C(=O)c2ccccc2C1=O` as the compound, how does the growth read?
Answer: -92.8% (active)

Question: `CC1(C)N=C(N)N=C(N)N1c1ccc(CCCCc2ccccc2)c(Cl)c1` was tested. Which growth did it give?
Answer: -20.8% (active)

Question: Which growth does the source give for `CCN1C2=C(SC(=S)C1=C1SC(C(=O)OC)=C(C(=O)OC)S1)SC(=Nc1ccc(OC)cc1)C2=O` here?
Answer: -78% (active)

Question: How did the growth turn out when `CNC(=O)c1ccccc1Nc1nc(Nc2ccc3c(c2OC)CCC[C@H](N2CCN(CCO)CC2)C3)ncc1Cl` was run?
Answer: -52.8% (active)

Question: How did the growth turn out when `C=C(C)[C@@H]1CC[C@]2(C(=O)N3CCN(C)CC3)CC[C@]3(C)[C@H](CC[C@@H]4[C@@]5(C)CC[C@H](OCCC#N)C(C)(C)[C@@H]5CC[C@]43C)[C@@H]12` was run?
Answer: 69.4%

Question: For `CCN(CC)C(=O)C[N+](C)(C)CCOC(c1ccccc1)c1ccccc1`, which growth is on record?
Answer: 109%

Question: Which growth does the source give for `CC(C)OP(=O)(O)c1ncc(-c2ccc(C(F)(F)F)cc2)c(NC2CCCCCC2)n1` here?
Answer: 28%

Question: How did the growth turn out when `O=C(/C=C1\C(=O)N(Cc2ccccc2)c2ccccc21)c1ccc(OCCN2CCCCC2)cc1` was run?
Answer: 19.6%

Question: How did the growth turn out when `CN(C)CCCNC(=O)c1cncnc1Nc1ccc2c(ccn2Cc2cccc(F)c2)c1` was run?
Answer: 52.6%

Question: With `CCCCC/C(=C\c1ccccc1)C1OC(C)C(C)O1` (stereo not given) as the compound, how does the growth read?
Answer: 98.8%

Question: How did the growth turn out when `CC(=O)c1c[nH]c2ccccc12` was run?
Answer: 104%

Question: Which growth does the source give for `Cc1cc(C)c2c(c1)N(C)c1ncnc(-n3cnc4cc(C)ccc43)c1CC2C` (stereo not given) here?
Answer: 6.16% (active)

Question: For `Cc1cc(C2=NNC(=O)Cc3cc4c(cc32)OCCO4)cc(C)c1N`, which growth is on record?
Answer: 9.52% (active)

Question: Which growth does the source give for `CC(C)NCC(O)COc1ccc(CCOCC2CC2)cc1` (stereo not given) here?
Answer: 103%

Question: How did the growth turn out when `Cc1ccc2oc(=O)cc(C3c4ccc([nH]4)C(c4cc(=O)oc5ccc(C)cc45)c4ccc([nH]4)C(c4cc(=O)oc5ccc(C)cc45)c4ccc([nH]4)C(c4cc(=O)oc5ccc(C)cc45)c4ccc3[nH]4)c2c1` (stereo not given) was run?
Answer: -28.6% (active)

Question: `COC(=O)c1ccc(C(=Nc2ccc(N(C)C(=O)CN3CCN(C)CC3)cc2)c2c(O)[nH]c3ccc(C(=O)OC)cc23)cc1` was tested. Which growth did it give?
Answer: 62.5%

Question: With `C[C@H]1[C@H]2[C@H]3CC[C@@H]4[C@@]5(C)C/C(=C/c6ccco6)C(=O)C(C)(C)[C@@H]5CC[C@@]4(C)[C@]3(C)CC[C@]23CO[C@]1(C)[C@@H](C(=O)/C=C\c1ccco1)C3` as the compound, how does the growth read?
Answer: 76.3%

Question: Which growth does the source give for `O=C(O)COc1ccc(F)cc1` here?
Answer: 98.8%

Question: With `O=C(NCc1ncc[nH]1)c1ccc(-c2nc3ccc4[nH]ncc4c3c3c2CCCC3)cc1` as the compound, how does the growth read?
Answer: -47.1% (active)

Question: With `COc1ccc(/C(C)=C(\c2ccc(Cl)cc2)c2ccc(OCCN3CCCC3)cc2)cc1` as the compound, how does the growth read?
Answer: 57.8%

Question: For `O=C(CSc1nccc(Nc2ccc(S(=O)(=O)Nc3nccs3)cc2)n1)c1ccc(F)cc1`, which growth is on record?
Answer: 98.6%

Question: How did the growth turn out when `COc1ccc(/C=C/C(=O)c2cc3c(N)c(C(=O)Nc4ccccc4C)sc3nc2C)cc1` was run?
Answer: 16.3%

Question: `C/C(=C\c1ccc(OCC(=O)O)c(Cl)c1Cl)[N+](=O)[O-]` was tested. Which growth did it give?
Answer: 119%

Question: `Cc1ccc(C(=O)NN)cc1` was tested. Which growth did it give?
Answer: 106%

Question: How did the growth turn out when `COc1ccc(/C=C2\N=C(c3ccccc3)N(C(=O)c3ccccc3O)NC2=O)cc1` was run?
Answer: 106%

Question: `CN1CCN(c2ccc(Nc3nc(NCCNS(=O)(=O)c4ccc5ccccc5c4)c4sccc4n3)cc2)CC1` was tested. Which growth did it give?
Answer: 2.8% (active)

Question: Which growth does the source give for `Nc1nc2ccc(-c3nc4ccc5[nH]ncc5c4c4c3CCCC4)cc2s1` here?
Answer: 112%

Question: With `Cc1cc(N(CCNc2ccnc3cc(Cl)ccc23)Cc2ccco2)nc(Cl)n1` as the compound, how does the growth read?
Answer: -33.5% (active)

Question: Which growth does the source give for `O=C(O)c1ccc(Cl)cc1Nc1ccc(F)cc1` here?
Answer: 27.9%

Question: For `C=CCN(C)S(=O)(=O)/N=C1\NC(=O)NC1=C(Cl)Cl`, which growth is on record?
Answer: 28.7%

Question: For `O=S(=O)(Oc1ccc(-c2ccc3sccc3c2)cc1)c1ccc(F)cc1`, which growth is on record?
Answer: 86.9%

Question: With `COc1ccc2c(Nc3ccc(NS(C)(=O)=O)cc3)c3ccccc3nc2c1` as the compound, how does the growth read?
Answer: -59.5% (active)

Question: For `COc1ccc2oc(=O)cc(Cn3cc(Cn4cnc5c4c(=O)n(C)c(=O)n5C)nn3)c2c1`, which growth is on record?
Answer: 101%

Question: With `N#Cc1c(-c2ccccc2)cc(-c2ccccc2)n(CC(=O)NO)c1=O` as the compound, how does the growth read?
Answer: 43.5%
